Sampled rows, rich in hits. Any-hit rate of the full collection: about 4.8%.
SKKanGAS inh = S. pyogenes SKKanGAS growth inhibitors in kanamycin, primary screen, streptokinase expression inhibitor project, SKKanGAS strain, BacTiter-Glo luminescence. 6 h. hit rate 1.3% among 300,000. inhibition, % at 7.5 µM;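 active means mean replicate score, as percent of positive control median, at least 50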;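 further: strain carries kanamycin resistance gene driven by streptokinase promoter and grows in 40 µg/ml kanamycin; loss of luminescence reflects streptokinase promoter inhibition or plain growth inhibition; 0% = median of DMSO wells and 100% = positive control at its reference dose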
tim23-1 inh = growth inhibitors of tim23-1 mutant yeast, primary screen, luminescence, uHTS. hit rate 1.3% among 330,000. inhibition, % at 20 µM. S. cerevisiae tim23-1 growth, BacTiter-Glo luminescence, 24 h;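 active means growth inhibition of the mutant yeast at or above 50%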;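 further: temperature-sensitive mutant grown at 25 °C; plate controls were DMSO-treated mutant yeast for no effect and medium wells lacking yeast for full effect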
TIM10 inh = growth inhibitors of isogenic TIM10 control yeast, primary screen, counter-screen for tim10-1 yeast inhibitor project, luminescence, uHTS; inhibition, % at 10 µM; S. cerevisiae TIM10 strain growth, BacTiter-Glo luminescence, 24 h; hit rate 1.4% among 330,000;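 active means inhibition of 40% or more at the single tested concentration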;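 further: wild-type TIM10 isogenic control strain grown at permissive 25 °C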
NALP1 inh = NALP1 inflammasome inhibitors in reconstituted yeast, colorimetric, S. cerevisiae, triplicate retest; S. cerevisiae NALP1/ASC/caspase-1 growth, X-gal OD620, 72 h; inhibition, % at 10 µM; hit rate 0.61% among 280,000; AID 2071, 2009; in the data active means inhibition mostly above about 24%, no sharp cut-off; inactive means mostly below about 32%
tim10-1 inh = growth inhibitors of tim10-1 mutant yeast, primary screen, luminescence, uHTS | inhibition, % at 20 µM | hit rate 2.2% among 330,000 | AID 463190, 2010 | S. cerevisiae tim10-1 ts strain growth, BacTiter-Glo, 24 h;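 active means inhibition of at least 40%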;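 further: mutant grown at 25 °C; 0% = DMSO wells with yeast and 100% = wells holding no yeast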
PfHsp90 yeast 2 = growth inhibition of PfHsp90-expressing yeast, primary screen, antimalarial PfHsp90 inhibitor project, S. cerevisiae, BacTiter-Glo luminescence, single point, set 2 | BacTiter-Glo ATP, 48 h; yeast lacking PDR1 and PDR3 efflux regulators | AID 504621, 2011 | inhibition, % at 9.4 µM | hit rate 0.32% among 310,000;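 active means every replicate shows inhibition above about 80%, whatever the replicate mean, limit read from the data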;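 further: 0% = DMSO neutral controls and 100% = 20 µM radicicol positive controls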
tim10-1 conf = growth inhibitors of tim10-1 mutant yeast, confirmation, single concentration, luminescence, S. cerevisiae | hit rate 56% among 7,400 | shares compounds with tim10-1 inh | inhibition, % at 20 µM | S. cerevisiae tim10-1 ts strain growth, BacTiter-Glo, 24 h;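 active means inhibition of yeast growth at or above a set limit in either of two repeat tests at 20 µM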;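 further: tim10-1 mutant grown at permissive 25 °C to find synthetic lethal compounds; 0% = DMSO yeast wells and 100% = medium wells without yeast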
* marks the source's active call; other numbers are inactive results.

What do the screens show for `O=C(/C=C/c1ccncc1)c1ccc2c(c1)OCCO2`?
SKKanGAS inh: -6; tim23-1 inh: 25; TIM10 inh: 32; NALP1 inh: 14; tim10-1 inh: 46*; PfHsp90 yeast 2: 10; tim10-1 conf: 38*

How did Cc1ccc2cccc(OCCCOc3ccccc3F)c2n1 do in these assays?
SKKanGAS inh: 19; tim23-1 inh: 46; TIM10 inh: 22; NALP1 inh: 19; tim10-1 inh: 43*; PfHsp90 yeast 2: -10; tim10-1 conf: 30

What do the screens show for `CCCC(=O)NC(=S)Nc1cccc(NC(=O)c2ccc(Cl)cc2Cl)c1`?
SKKanGAS inh: 10; tim23-1 inh: 2; TIM10 inh: 5; NALP1 inh: 23; tim10-1 inh: 8; PfHsp90 yeast 2: -15

How did O=c1[nH]ncc2c3ccccc3n(Cc3ccc(F)cc3)c12 do in these assays?
SKKanGAS inh: -8; tim23-1 inh: 2; TIM10 inh: 0; NALP1 inh: -12; tim10-1 inh: -7; PfHsp90 yeast 2: 9

How did CCn1c(SCc2ccc(Cl)cc2)nc2nc3c(cc2c1=O)CCCC3 do in these assays?
SKKanGAS inh: 25; tim23-1 inh: 27; TIM10 inh: 16; NALP1 inh: 24; tim10-1 inh: 12; PfHsp90 yeast 2: -9

What do the screens show for `COc1ccccc1C/C(N)=N/OC(=O)c1ccco1`?
SKKanGAS inh: 0; tim23-1 inh: 43; TIM10 inh: 29; NALP1 inh: -6; tim10-1 inh: 50*; PfHsp90 yeast 2: -9; tim10-1 conf: 38*

What do the screens show for `Cc1cc(Cl)ccc1NC(=S)NCCC(c1ccccc1)c1ccccc1`?
SKKanGAS inh: 66*; tim23-1 inh: 12; TIM10 inh: 30; tim10-1 inh: 40*; PfHsp90 yeast 2: -25; tim10-1 conf: 15

How did CC(C)(C)N(Cc1ccccc1)C(=O)c1ccc(Cl)cc1[N+](=O)[O-] do in these assays?
SKKanGAS inh: -2; tim23-1 inh: 35; TIM10 inh: 31; NALP1 inh: 1; tim10-1 inh: 43*; PfHsp90 yeast 2: -1; tim10-1 conf: 29*

How did CCCN(CCC)Cc1cc2ccccc2c2c1COC2 do in these assays?
SKKanGAS inh: 13; tim23-1 inh: 4; TIM10 inh: 5; NALP1 inh: -6; tim10-1 inh: 4; PfHsp90 yeast 2: -4

Results for O=C1CC(SCc2nc3ccccc3[nH]2)C(=O)N1c1ccc(F)c(Cl)c1 (stereo not given) ?
SKKanGAS inh: 19; tim23-1 inh: 21; TIM10 inh: 35; NALP1 inh: -1; tim10-1 inh: 54*; PfHsp90 yeast 2: 15; tim10-1 conf: 42*

How did O=C(NC(=S)NNC(=O)c1ccco1)c1ccc(F)cc1 do in these assays?
SKKanGAS inh: 45; tim23-1 inh: -16; TIM10 inh: -4; NALP1 inh: -13; tim10-1 inh: 39; PfHsp90 yeast 2: -26

How did COC(CNC(=O)c1ccc2c(c1)nc(C)n2-c1cc(C)cc(C)c1)OC do in these assays?
SKKanGAS inh: 4; tim23-1 inh: 14; TIM10 inh: -6; NALP1 inh: 4; tim10-1 inh: 20; PfHsp90 yeast 2: 16

What do the screens show for `N/C(=N\OC(=O)c1cccs1)c1cccc([N+](=O)[O-])c1`?
SKKanGAS inh: -9; tim23-1 inh: 12; TIM10 inh: 13; NALP1 inh: -15; tim10-1 inh: 47*; PfHsp90 yeast 2: -4; tim10-1 conf: 39*

Results for Cc1ccc(C2C(C#N)=C(N)Oc3n[nH]c(-c4cccs4)c32)s1 (stereo not given) ?
SKKanGAS inh: -1; tim23-1 inh: 43; TIM10 inh: 37; NALP1 inh: 4; tim10-1 inh: 46*; PfHsp90 yeast 2: -1; tim10-1 conf: 31

How did Cc1cccn2c(=O)c3cc(C(=O)NC4CCCC4)c(=N)n(Cc4ccc(F)cc4)c3nc12 do in these assays?
SKKanGAS inh: 5; tim23-1 inh: 19; TIM10 inh: 13; NALP1 inh: 8; tim10-1 inh: 43*; PfHsp90 yeast 2: -8; tim10-1 conf: -18

Assay outcomes (PubChem BioAssay)
